# Reference: ChEMBL document CHEMBL3988442, “University of Dundee, Small-Polar-MMV Screening Library” (2021)
# The whole screen tested about 48,000 compounds, of which about 13,000 (27%) showed an effect of 50% or more. Some of the results follow.
# Tested on: Wolbachia pipientis
# Assay: Anti-Wolbachia Cell-Based Screen
# Assay type: functional
# Design: scale not given: in the data most compounds retested in dose-response had high values
# Conditions: 5 µM
row,Structure (SMILES),Percent Effect [%]
1,N#CCCn1cnc2c(F)cc(Br)cc2c1=O,102.6
2,CCN1CCC(N2CCN(c3cc(-c4nc(C)no4)ccn3)CC2)CC1,10.41
3,c1cnc(Nc2cc(CCC3CCNCC3)ccn2)cn1,61.48
4,Cc1cscc1C(=O)N1CCCC1CC(=O)c1cnn(C)c1 (stereo not given),127.4
5,CCn1ncc2c1C(COC)N(C(=O)CCc1ccccc1)CC2.O=C(O)C(F)(F)F (stereo not given),87.3
6,Cn1cc(C(=O)N2CCC(c3nccn3Cc3ccncc3)CC2)cn1,-25.63
7,Cc1nc2c(NCC(C)N(C)c3ccccc3)ncnc2o1 (stereo not given),-36.58
8,CN(Cc1ccccc1)CC(C)(C)NC(=O)c1ccon1,7.047
9,O=C(O)c1csc(S(=O)(=O)N2CCCc3cccc(OC(F)F)c32)c1,-29.54
10,CC(C)C[C@H](NC(=O)CNC(=O)OC(C)(C)C)C(=O)OC(C)(C)C,3.003
11,Cc1cnn(-c2cncc(C(N)=O)c2)c1,-7.115
12,CC(O)CN1CCN(C(=O)c2cn(-c3ccccc3Cl)nn2)CC1 (stereo not given),5.18
13,Cc1cc(NC(=O)NC(C)CN2CCN(c3ccccc3)CC2)on1 (stereo not given),-17.45
14,Cc1n[nH]c(C)c1CNc1ccc(-c2nc(C3CC3)no2)cn1,9.439
15,COc1cc(-c2cnnc(NCCSC)n2)cc(OC)c1OC,-5.891
16,N#Cc1cn[nH]c1NCc1cc(Br)ccc1O,83.36
17,FC(F)(F)CCc1ccnc(NCc2csc(N3CCOCC3)n2)n1,9.156
18,Cc1ncccc1NC(=O)C1=NOC2(CCN(Cc3nccs3)C2)C1 (stereo not given),10.83
19,Cc1ccc(S(=O)(=O)N2CCC(Oc3ccccn3)CC2)c(C)c1,1.938
20,O=C(NCCC1CN(C2CCCC2)CCO1)c1cc(=O)[nH]c(=O)[nH]1 (stereo not given),90.1
21,CC(C)CN1CCc2[nH]nc(C(=O)N3CCCC3)c2C1.O=C(O)C(F)(F)F,26.25
22,Cc1ncc(CN(C)C(=O)Nc2ccc(CN3CCOC3=O)cc2)s1,8.802

row,Structure (SMILES),Percent Effect [%]
1,CCOc1cc(C)nc(N2CCN(C(=O)c3ccc[nH]3)CC2)n1,-4.872
2,CCc1ccccc1OC1CN(C(=O)CN(C)Cc2ccncc2)C1,0.8406
3,Cc1nc(CN2C(=O)CC[C@@H]3[C@H]2CCN3C2CCOCC2)cs1.O=C(O)C(F)(F)F,88.53
4,Cc1ccc2c(c1)SCC(=O)N2CC(=O)N1CCCC1c1cc(C)no1 (stereo not given),3.294
5,O=C(NCC(O)c1ccc(F)cc1)C1CCN(C2CCCCC2)CC1 (stereo not given),4.274
6,COCCN1CCC2(COCCN(Cc3ccc4c(c3)OCO4)C2)C1.O=C(O)C(F)(F)F.O=C(O)C(F)(F)F (stereo not given),1.486
7,CCOCc1cnc2n1CCN(C(=O)c1ccccc1)C2C (stereo not given),105.6
8,CCN1CC(C(=O)N2CCc3cc(C(=O)N(C)C)n(C)c3C2)CCC1=O (stereo not given),22.54
9,CCc1nc(NC2CCN(CC(=O)NC3CC3)CC2)c2cnn(C)c2n1,85.47
10,CC1(C)CC(N(Cc2cccnc2)Cc2cccnc2)CC(C)(C)N1.O=C(O)CC(O)(CC(=O)O)C(=O)O,81.01
11,Cc1nc(CO[C@H]2CN(C(=O)c3cccn3C)[C@@H]3COC[C@H]23)cs1.O=C(O)C(F)(F)F,-15.2
12,CCNc1ncc(C(=O)NCCCc2ccncc2)cn1,-5.909
13,Cc1cccc(C(C(=O)NCCc2nc(C)cc(=O)[nH]2)N(C)C)c1 (stereo not given),7.079
14,O=C(Nc1ccc(CC(=O)N2CCCC2)cc1)NC1CC1,116.7
15,FC(F)Oc1ccccc1CNCc1cc(Br)c2c(c1)OCO2,6.017
16,COc1ccc(-n2c(CO)nc3ccccc32)cc1CO,-2.808
17,Cc1cccc2c1nc(COCC(=O)O)n2-c1ccc(N)nc1,-5.94
18,CC(C)c1cc(NCC(O)c2ccc(F)cc2)n2nccc2n1 (stereo not given),-15.19
19,CN1CCc2onc(CNc3ncccn3)c2C1.O=C(O)C(F)(F)F.O=C(O)C(F)(F)F,-12.85
20,Cc1ccc(C(=O)NCC2CCCCO2)c(=O)[nH]1 (stereo not given),8.158
21,CC(C)NC(=O)N1CCC(c2nccn2C(C)C)CC1,0.5032
22,O=C(NCCc1ccccn1)N1CCSC2(CCCCC2)C1,2.458

row,Structure (SMILES),Percent Effect [%]
1,CN1CCCN(C(C(=O)O)c2ccc3c(c2)OCO3)CC1 (stereo not given),-6.004
2,CC(C)N1CCC(CC(=O)N2CCN(Cc3nccn3C)CC2)CC1,103.8
3,CNC(=O)c1cc2ccccc2n1C,113.9
4,CCC(CC)(CNC(=O)OC(C)(C)C)NC(=O)C1CC1,0.8539
5,COc1ccc(-c2nccn2CC(O)CN2CCCC2)c(F)c1 (stereo not given),5.429
6,Cn1c(-c2ccc(F)cc2)cn2cc(C(=O)N3CCC(N)C3)nc2c1=O (stereo not given),-3.321
7,CCn1cc(S(=O)(=O)NC(=O)CCc2c[nH]c3ccccc23)cn1,5.036
8,CC(C)(CNC(=O)NCCc1ccn(-c2ccccc2)n1)C(N)=O,145.8
9,Cc1ccc(-c2ncc(CNc3cnccc3CO)s2)o1,8.317
10,Cn1ccnc1COc1ccc(CN2CCC(C(N)=O)CC2)cc1,122.5
11,CN(C)c1cccc(CNC(=O)Nc2cc(C#N)ccc2Cl)n1,19.69
12,Cc1ccc(C(=O)NCCCn2cccn2)c(=O)[nH]1,22.25
13,O=S(=O)(C1CC1)N1CCc2ncc(Cn3cncn3)n2CC1,-7.39
14,CS(=O)(=O)c1cccc(C(=O)NCc2nc3cc(F)ccc3[nH]2)c1,93.8
15,O=C(O)C(F)(F)F.O=C(c1cnccn1)N1CCCC2(CCN(Cc3ccsc3)CC2)C1,106.6
16,Cc1ccc(C(=O)NC(CN2CCCC2)c2ccccc2)c(=O)[nH]1 (stereo not given),-7.426
17,CN1CCN(c2ccc(NCc3ccc([S+](C)[O-])cc3)cn2)CC1 (stereo not given),-11.28
18,Cc1ccc(CNC(=O)N(C)Cc2ccc([S+](C)[O-])cc2)s1 (stereo not given),-1.725
19,O=C(CC1CCC2(CC1)CCN(Cc1cccnc1)CC2)N1CC=CC1.O=C(O)C(F)(F)F.O=C(O)C(F)(F)F,82.49
20,O=C(CN1CCS(=O)(=O)CC1)NC1CCCOc2ccccc21 (stereo not given),0.4653
21,CN(C)CCN1C(=O)C[C@@H]2[C@@H]1CCN2S(=O)(=O)c1ccccc1.O=C(O)C(F)(F)F,-18.17
